Measurements from PubChem BioAssay (EPA / NIEHS).
The source made the active and inactive calls. The calls were made as follows: active = hit-call score of the fitted dose curve at least 0.9, where 1 is the maximum; inactive = score below 0.9.

Read-out: NAD(P)H dehydrogenase [quinone] 1 (NQO1), NQO1 (gene 1728)
Experiment: LTEA_HepaRG_NQO1: Life Technologies and Expression Analysis (LTEA) Assay for NAD(P)H dehydrogenase [quinone] 1 (NQO1) using HepaRG (AID 2283526)
Settings: mRNA level, 48 h; actives raise or lower the signal
Description: LTEA_HepaRG is a cell based, multiplexed-readout assay that uses HepaRG, a human liver cell line, with measurements taken at 48 hours after chemical dosing on a 96-well plate.LTEA_HepaRG_NQO1 is one of 102 assay component(s) measured in the LTEA HepaRG cell culture assay. It is a marker of Diseases associated with NQO1 include Tardive Dyskinesia and Childhood Leukemia.Data from the assay component LTEA_HepaRG_NQO1 was analyzed into 1 endpoint. This assay endpoint, LTEA_HepaRG_NQO1, was analyzed with bidirectional fitting relative to DMSO as the negative control and baseline of activity. Using a type of inducible reporter, measures of mRNA induction for gain or loss-of-signal activity can be used to understand regulation of transcription factor activity. To generalize the intended target to other relatable targets, this assay endpoint is annotated to the oxidoreductase intended target family, where the subfamily is quinone-acceptor.
A total of 1060 chemcials from the ToxCast library were tested in eight-point concentration-response experiments. Cell culture and cytotoxicity assays were conducted at Thermo Fisher Scientific's Custom Services facility (Madison, WI). A single lot of human HepaRG cells (Thermo Fisher Scientific, Frederick, MD) was used for the cell culture experiments. 96-well format collagen type I coated plates of human HepaRG cells were prepared using established methods. Briefly, cryopreserved HepaRG cells were thawed, plated at a density of approximately 100,000 cells/well in HepaRG Thaw, Plate, and General Purpose media (HPRG770, Thermo Fisher Scientific), and incubated for 48 hours. 0.5% DMSO was selected as vehicle control to balance the requisite need of DMSO in HepaRG cultures to maintain differentiation (for example, baseline metabolism, proportions of hepatocytes vs. cholangiocytes), while enabling further hepatic receptor pathway activation (for example, PXR and CAR) in response to chemical exposure. 48 hours after plating, the culture medium was replaced with HepaRG Serum-Free Incudtion Media. Cells were exposed to each test chemical in duplicate and maintained in CO2 incubators for another 48 hours. Chemical plates were thawed to room temperature and 200x concentrations of treatment groups were prepared. 8-point conentration-reponse curves were made with the highest exposure at 100 uM, followed by half-log dilutions, all in 0.5% DMSO. Each test plate contained variouse controls, induction positive controls (1mM phenobarbital), cytotoxicity positive controls ([…] aflatoxin B1), vehicle controls (0.5% DMSO), and total lysis controls (0.5% DMSO). Cell morphology images were taken using an Essen IncuCyte FLR automated microscope, with six 96-well plates imaged in about 24 minutes. Images were captured and exported and JPEG files. Spent culture media was transfered to black-well plates for the LDH assay, and remaining media was sorted at -80 C for later use. Cells were treated with RLT buffer and frozen until shipped for gene expression analysis. Total RNA was isolated from the cell suspension in 75 uL of Buffer RLT (Qiagen, Germantown, MD 20874) by Quintiles/Expression Analysis (Durham, NC) using a custom isolation procedure. Total RNA from each plate well was transferred to a preamplification plate. Fluidigm's 96.96 Dynamic ArrayTM (Fluidigm, Amsterdam, the Netherlands) technology was used for gene expression analyses by quantitative reverse transcription polymerase chain reaction (qRT-PCR, performed by Quintiles/Expression Analysis, Durham, NC)89. Standard TaqManTM Assays (Applied Biosystems/ThermoFisher Scientific, Foster City, CA) were used to assess the expression of 93 genes selected based on their selectivity and sensitivity to important hepatic receptors known to be modulated by environmental chemicals; importance in human hepatocyte functionality; and hepatotoxicity. […]

| SMILES | outcome | AC50 |
| --- | --- | --- |
| C#CCN1C(=O)COc2cc(F)c(N3C(=O)C4=C(CCCC4)C3=O)cc21 | inactive |  |
| Cc1[nH]c(=O)n(C(C)(C)C)c(=O)c1Cl | inactive |  |
| CNC(=O)Oc1cccc(N=CN(C)C)c1 | inactive |  |
| C[C@H]1[C@H](c2ccc(Cl)cc2)SC(=O)N1C(=O)NC1CCCCC1 | inactive |  |
| CC1(C)C(C=C(Cl)Cl)C1C(=O)OC(C#N)c1ccc(F)c(Oc2ccccc2)c1 (stereo not given) | inactive |  |
| CCCN(CCOc1c(Cl)cc(Cl)cc1Cl)C(=O)n1ccnc1 | inactive |  |
| CC(C)(C)C(O)/C(=C\c1ccc(Cl)cc1Cl)n1cncn1 (stereo not given) | inactive |  |
| CCOC1Oc2ccc(OS(C)(=O)=O)cc2C1(C)C (stereo not given) | inactive |  |
| CNC(=O)CSP(=S)(OC)OC | inactive |  |
| CC[C@H](C)[C@H]1O[C@]2(C=C[C@@H]1C)C[C@@H]1C[C@@H](C/C=C(\C)[C@@H](O[C@H]3C[C@H](OC)[C@@H](O[C@H]4C[C@H](OC)[C@@H](O)[C@H](C)O4)[C@H](C)O3)[C@@H](C)/C=C/C=C3\CO[C@@H]4[C@H](O)C(C)=C[C@@H](C(=O)O1)[C@]34O)O2 (tested in a mixture with another compound) |  | 49.7 µM (active) |
| O=C(O)COc1ccc(Cl)cc1Cl | inactive |  |
| COP(=S)(OC)Oc1ccc([N+](=O)[O-])cc1 | inactive |  |
| CCOCN(C(=O)CCl)c1c(C)cccc1CC | inactive |  |
| CC(C)N(C(=O)COc1nnc(C(F)(F)F)s1)c1ccc(F)cc1 | inactive |  |
| CC(C)OC(=O)Nc1cccc(Cl)c1 | inactive |  |
| O=S(=O)(O)C(F)(F)C(F)(F)C(F)(F)C(F)(F)C(F)(F)C(F)(F)C(F)(F)C(F)(F)F | inactive |  |
| CNC(=O)Oc1ccccc1OC(C)C | inactive |  |
| CCc1ccc(C(=O)NN(C(=O)c2cc(C)cc(C)c2)C(C)(C)C)cc1 | inactive |  |
| CC(C)(C)C(O)C(Oc1ccc(Cl)cc1)n1cncn1 (stereo not given) | inactive |  |
| O=C(O)CCCOc1ccc(Cl)cc1Cl | inactive |  |

| SMILES | outcome | AC50 |
| --- | --- | --- |
| Clc1ccccc1-c1nnc(-c2ccccc2Cl)nn1 | inactive |  |
| N#Cc1c(Cl)c(Cl)c(Cl)c(C#N)c1Cl | inactive |  |
| CCCN(CCC)c1c([N+](=O)[O-])cc(C(F)(F)F)cc1[N+](=O)[O-] | inactive |  |
| ClC1C(Cl)C(Cl)C(Cl)C(Cl)C1Cl (stereo not given) | inactive |  |
| O=C(Nc1ccccc1)Nc1cnns1 | inactive |  |
| O=C1c2ccccc2C(=O)N1SC(Cl)(Cl)Cl | inactive |  |
| O=[N+]([O-])/N=C1\NCCN1Cc1ccc(Cl)nc1 |  | 29.1 µM (active) |
| CCC(C)Nc1c([N+](=O)[O-])cc(C(C)(C)C)cc1[N+](=O)[O-] (stereo not given) | inactive |  |
| O=[N+]([O-])c1c(Cl)c(Cl)c(Cl)c(Cl)c1Cl | inactive |  |
| O=C(NC(=O)c1c(F)cccc1F)Nc1ccc(OC(F)(F)C(F)OC(F)(F)F)c(Cl)c1 (stereo not given) | inactive |  |
| CN1CSC(=S)N(C)C1 | inactive |  |
| CNC(=O)/C=C(\C)OP(=O)(OC)OC | inactive |  |
| COc1nn(CSP(=S)(OC)OC)c(=O)s1 | inactive |  |
| N#CN | inactive |  |
| Oc1ccc(Cl)cc1Cc1ccccc1 | inactive |  |
| CCN(CC)C(=O)SCc1ccc(Cl)cc1 | inactive |  |
| CC1(c2ccc(Oc3ccccc3)cc2)OC(=O)N(Nc2ccccc2)C1=O (stereo not given) |  | 50.2 µM (active) |
| COP(=O)(OC)OC=C(Cl)Cl | inactive |  |
| COP(=S)(OC)Oc1ccc(SC)c(C)c1 | inactive |  |
| Oc1cc(Cl)ccc1Oc1ccc(Cl)cc1Cl | inactive |  |
